Results as given in ChEMBL document CHEMBL3988442, “University of Dundee, Small-Polar-MMV Screening Library” (2021).
For some of these results: Measured potencies and affinities stand elsewhere.

Columns and labels:
Parameters in all cases: scale not given: direction of the effect not stated beside the values
[1] = molecular target: Protein translocase subunit SecA (Escherichia coli (strain K12)) (UniProt P10408); test: Assay to Identify E. coli SecA ATPase Inhibitors; assay type: functional; conditions: 30 µM
[2] = molecular target: T1, Ubiquitin-activating enzyme e1, putative (Leishmania donovani (strain BPK282A1)) (UniProt E9BSI1); test: Leishmania donovani Ubiquitin Activating Enzyme (LdE1); assay type: functional; conditions: 30 µM
T1 sequence (whole entry): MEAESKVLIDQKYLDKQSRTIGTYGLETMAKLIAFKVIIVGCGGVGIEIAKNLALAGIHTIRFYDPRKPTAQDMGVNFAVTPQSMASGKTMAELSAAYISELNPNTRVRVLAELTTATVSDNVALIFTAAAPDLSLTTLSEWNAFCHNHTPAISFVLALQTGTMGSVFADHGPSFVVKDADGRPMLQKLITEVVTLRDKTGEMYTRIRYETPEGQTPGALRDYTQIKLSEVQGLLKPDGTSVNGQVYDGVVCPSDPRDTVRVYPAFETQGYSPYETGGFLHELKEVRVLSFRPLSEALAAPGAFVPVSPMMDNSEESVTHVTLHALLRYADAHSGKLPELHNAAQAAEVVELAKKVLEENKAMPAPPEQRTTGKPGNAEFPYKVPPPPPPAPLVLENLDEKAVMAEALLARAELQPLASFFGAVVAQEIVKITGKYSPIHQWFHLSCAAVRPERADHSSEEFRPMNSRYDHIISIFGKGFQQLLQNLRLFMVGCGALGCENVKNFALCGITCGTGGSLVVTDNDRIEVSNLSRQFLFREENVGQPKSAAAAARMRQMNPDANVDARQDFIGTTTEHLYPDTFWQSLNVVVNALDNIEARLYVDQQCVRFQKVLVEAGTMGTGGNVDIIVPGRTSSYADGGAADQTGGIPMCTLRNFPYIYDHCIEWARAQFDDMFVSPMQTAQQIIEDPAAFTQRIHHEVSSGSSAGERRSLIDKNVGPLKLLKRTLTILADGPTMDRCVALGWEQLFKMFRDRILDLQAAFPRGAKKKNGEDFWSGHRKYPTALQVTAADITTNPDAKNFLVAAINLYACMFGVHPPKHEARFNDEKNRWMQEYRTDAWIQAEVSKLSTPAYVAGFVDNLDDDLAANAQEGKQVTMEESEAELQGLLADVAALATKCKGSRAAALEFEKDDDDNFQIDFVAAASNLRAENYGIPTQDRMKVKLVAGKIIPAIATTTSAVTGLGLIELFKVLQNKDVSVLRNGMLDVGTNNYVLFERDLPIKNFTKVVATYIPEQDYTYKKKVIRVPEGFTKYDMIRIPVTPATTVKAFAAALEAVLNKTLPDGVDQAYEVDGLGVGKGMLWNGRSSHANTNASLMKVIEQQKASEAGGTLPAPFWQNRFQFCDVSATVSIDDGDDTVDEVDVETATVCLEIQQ

[3] = molecular target: AMP-activated protein kinase, AMPK (Homo sapiens) (UniProt P54646+O43741+P54619+Q9UGJ0+Q9Y478+Q13131+Q9UGI9); test: AMP-dependent Kinase enzyme assay. An in vitro enzyme assay that detects ADP turnover that is directly proportional to AMPK activity. This uses naive AMPK that is activated during the assay with MK-8722; assay type: functional; conditions: 30 µM
[4] = molecular target: Sialic acid-binding Ig-like lectin 9 (Homo sapiens) (UniProt Q9Y336); test: Hs-Siglec9 ALPHAscreen SOP 20170721; conditions: 10 µM
Trypanosoma cruzi = test: Trypanosoma cruzi phosphomannomutase and mannose-1-phosphate guanylyltransferase assay; assay type: functional; conditions: 10 µM
[5] = molecular target: T2, Arginase-2, mitochondrial (Homo sapiens) (UniProt P78540); test: in vitro enzyme assay to detect the production of urea directly proportional to the activity of Arginase II; assay type: functional; conditions: 33.3 µM; note: in the data most compounds retested in dose-response had high values
T2 sequence (whole entry): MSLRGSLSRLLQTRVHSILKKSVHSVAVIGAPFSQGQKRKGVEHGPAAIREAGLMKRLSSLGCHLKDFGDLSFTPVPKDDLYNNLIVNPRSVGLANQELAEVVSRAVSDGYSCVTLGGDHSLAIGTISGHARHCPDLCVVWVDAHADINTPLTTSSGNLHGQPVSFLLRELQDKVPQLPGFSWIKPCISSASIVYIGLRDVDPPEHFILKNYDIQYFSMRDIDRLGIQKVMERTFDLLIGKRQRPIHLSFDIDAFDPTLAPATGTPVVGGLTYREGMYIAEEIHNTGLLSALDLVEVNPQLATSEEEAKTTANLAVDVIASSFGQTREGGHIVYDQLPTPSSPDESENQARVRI

[6] = molecular target: T3, Proteasome subunit beta (Trypanosoma cruzi) (UniProt O96673); test: Trypanosoma cruzi proteasome chymotrypsin-like activity (TcProtChymo) assay.; note: in the data most compounds retested in dose-response had high values; assay type: functional; conditions: 9.37 µM
T3 sequence (whole entry): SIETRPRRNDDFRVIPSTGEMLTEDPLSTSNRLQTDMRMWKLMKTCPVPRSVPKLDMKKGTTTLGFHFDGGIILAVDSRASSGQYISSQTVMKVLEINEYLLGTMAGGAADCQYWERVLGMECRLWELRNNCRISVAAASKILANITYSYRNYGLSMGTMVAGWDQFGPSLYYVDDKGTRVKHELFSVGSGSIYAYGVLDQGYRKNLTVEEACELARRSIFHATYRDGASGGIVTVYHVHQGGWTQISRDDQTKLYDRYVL

Homo sapiens = organism: Homo sapiens; test: To identify inhibition of the IFN signalling (Jak-Stat) pathway via expression of an eGFP reporter gene under the control of an IFN-stimulated response element (ISRE) containing MxA promoter.; assay type: functional; conditions: 30 µM
[7] = molecular target: T4, Tyrosyl-tRNA synthetase, putative (Trypanosoma cruzi (strain CL Brener)) (UniProt Q4DSP6); test: Trypanosoma cruzi tyrosyl tRNA synthetase (TcYRS) _High Tyrosine SOP; assay type: functional; conditions: 30 µM; note: in the data most compounds retested in dose-response had high values
T4 sequence (whole entry): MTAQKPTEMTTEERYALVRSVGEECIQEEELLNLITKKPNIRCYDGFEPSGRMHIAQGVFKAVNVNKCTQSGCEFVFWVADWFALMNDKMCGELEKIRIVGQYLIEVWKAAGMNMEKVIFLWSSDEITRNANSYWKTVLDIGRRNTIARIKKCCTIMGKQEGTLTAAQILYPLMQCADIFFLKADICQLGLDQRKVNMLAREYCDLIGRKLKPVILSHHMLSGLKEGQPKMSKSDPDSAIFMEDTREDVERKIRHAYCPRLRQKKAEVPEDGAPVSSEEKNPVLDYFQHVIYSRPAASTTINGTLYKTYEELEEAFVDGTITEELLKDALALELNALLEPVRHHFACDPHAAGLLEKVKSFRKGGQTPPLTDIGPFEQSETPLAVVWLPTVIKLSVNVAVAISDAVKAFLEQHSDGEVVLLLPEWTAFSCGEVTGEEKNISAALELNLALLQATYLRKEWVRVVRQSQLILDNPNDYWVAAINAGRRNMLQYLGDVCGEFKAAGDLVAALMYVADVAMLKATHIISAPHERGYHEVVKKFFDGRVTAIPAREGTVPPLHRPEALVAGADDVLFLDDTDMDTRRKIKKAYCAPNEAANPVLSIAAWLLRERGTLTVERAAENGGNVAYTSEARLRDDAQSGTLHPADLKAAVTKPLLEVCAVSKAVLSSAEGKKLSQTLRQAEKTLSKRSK

[8] = molecular target: T4, Tyrosyl-tRNA synthetase, putative (Trypanosoma cruzi (strain CL Brener)); test: Trypanosoma cruzi tyrosyl tRNA synthetase (TcYRS) SOP; assay type: functional; conditions: 30 µM
[9] = molecular target: Chromo domain-containing protein 1 (Saccharomyces cerevisiae (strain ATCC 204508 / S288c) (Baker's yeast)) (UniProt P32657); test: ScCHD-1 Enzyme Inhibition Assay; assay type: functional; conditions: 30 µM; note: in the data most compounds retested in dose-response had high values
Chain of Chromo domain-containing protein 1 (Saccharomyces cerevisiae (strain ATCC 204508 / S288c) (Baker's yeast)) (P32657 whole entry, the tested form may be a part): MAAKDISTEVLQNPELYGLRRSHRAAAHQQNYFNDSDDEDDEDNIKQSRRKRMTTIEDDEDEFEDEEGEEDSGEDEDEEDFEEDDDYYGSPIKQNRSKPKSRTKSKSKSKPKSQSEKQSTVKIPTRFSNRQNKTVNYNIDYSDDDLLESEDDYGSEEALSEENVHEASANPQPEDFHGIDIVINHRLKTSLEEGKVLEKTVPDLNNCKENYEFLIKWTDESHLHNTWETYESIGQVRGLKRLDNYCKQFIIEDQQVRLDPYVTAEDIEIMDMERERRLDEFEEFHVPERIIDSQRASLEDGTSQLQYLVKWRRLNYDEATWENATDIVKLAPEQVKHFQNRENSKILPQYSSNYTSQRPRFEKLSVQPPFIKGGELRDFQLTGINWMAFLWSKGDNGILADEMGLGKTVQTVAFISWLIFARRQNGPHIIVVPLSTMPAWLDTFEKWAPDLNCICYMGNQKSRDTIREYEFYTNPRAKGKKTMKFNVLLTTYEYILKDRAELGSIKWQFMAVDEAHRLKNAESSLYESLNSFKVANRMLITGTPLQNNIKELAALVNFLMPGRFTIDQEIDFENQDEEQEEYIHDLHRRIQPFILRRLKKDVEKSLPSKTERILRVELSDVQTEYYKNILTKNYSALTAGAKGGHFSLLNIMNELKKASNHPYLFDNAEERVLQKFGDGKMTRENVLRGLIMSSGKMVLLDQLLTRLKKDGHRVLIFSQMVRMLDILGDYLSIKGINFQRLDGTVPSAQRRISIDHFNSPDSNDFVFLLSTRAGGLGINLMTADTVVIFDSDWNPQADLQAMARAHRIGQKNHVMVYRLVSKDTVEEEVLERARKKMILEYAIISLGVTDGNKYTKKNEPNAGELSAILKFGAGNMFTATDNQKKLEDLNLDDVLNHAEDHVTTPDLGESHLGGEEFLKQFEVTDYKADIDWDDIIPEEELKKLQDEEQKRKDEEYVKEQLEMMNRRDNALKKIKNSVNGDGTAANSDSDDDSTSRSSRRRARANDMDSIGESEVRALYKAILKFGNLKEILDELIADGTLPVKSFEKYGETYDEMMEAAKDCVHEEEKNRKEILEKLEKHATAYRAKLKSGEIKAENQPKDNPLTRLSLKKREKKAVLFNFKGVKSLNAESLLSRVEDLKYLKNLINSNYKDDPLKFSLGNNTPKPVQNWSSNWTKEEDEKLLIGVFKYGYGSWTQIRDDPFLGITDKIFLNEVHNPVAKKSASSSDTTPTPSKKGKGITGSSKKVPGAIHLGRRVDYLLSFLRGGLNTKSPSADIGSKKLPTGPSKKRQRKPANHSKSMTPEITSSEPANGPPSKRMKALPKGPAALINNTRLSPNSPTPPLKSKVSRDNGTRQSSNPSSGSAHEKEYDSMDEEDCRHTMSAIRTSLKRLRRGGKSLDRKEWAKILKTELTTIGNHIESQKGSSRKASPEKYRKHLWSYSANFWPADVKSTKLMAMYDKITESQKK

Chain of Protein translocase subunit SecA (Escherichia coli (strain K12)) (P10408 whole entry): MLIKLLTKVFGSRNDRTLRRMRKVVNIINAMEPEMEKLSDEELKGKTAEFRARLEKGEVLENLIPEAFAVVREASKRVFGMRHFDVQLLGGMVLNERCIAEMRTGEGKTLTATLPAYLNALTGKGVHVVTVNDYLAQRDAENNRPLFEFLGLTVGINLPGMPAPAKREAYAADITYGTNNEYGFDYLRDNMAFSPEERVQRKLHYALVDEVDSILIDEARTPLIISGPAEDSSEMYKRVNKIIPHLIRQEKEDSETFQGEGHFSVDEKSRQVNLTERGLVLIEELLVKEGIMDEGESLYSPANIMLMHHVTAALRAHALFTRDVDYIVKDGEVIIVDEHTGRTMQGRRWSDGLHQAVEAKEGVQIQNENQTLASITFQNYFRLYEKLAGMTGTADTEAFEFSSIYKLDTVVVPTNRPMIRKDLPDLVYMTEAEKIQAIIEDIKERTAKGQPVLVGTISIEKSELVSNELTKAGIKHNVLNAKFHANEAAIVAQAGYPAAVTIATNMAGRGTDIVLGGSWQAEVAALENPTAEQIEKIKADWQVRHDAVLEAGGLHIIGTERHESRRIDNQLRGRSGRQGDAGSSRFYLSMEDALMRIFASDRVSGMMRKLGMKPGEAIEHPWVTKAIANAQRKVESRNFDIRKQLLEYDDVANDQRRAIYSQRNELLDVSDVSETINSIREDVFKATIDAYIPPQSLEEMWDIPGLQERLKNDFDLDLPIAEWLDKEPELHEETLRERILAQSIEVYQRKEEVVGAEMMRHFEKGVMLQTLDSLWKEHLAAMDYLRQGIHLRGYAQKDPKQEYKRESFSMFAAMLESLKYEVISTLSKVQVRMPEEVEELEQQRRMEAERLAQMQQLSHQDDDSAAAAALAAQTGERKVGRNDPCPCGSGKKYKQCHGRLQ
Chain of Sialic acid-binding Ig-like lectin 9 (Homo sapiens) (Q9Y336 whole entry): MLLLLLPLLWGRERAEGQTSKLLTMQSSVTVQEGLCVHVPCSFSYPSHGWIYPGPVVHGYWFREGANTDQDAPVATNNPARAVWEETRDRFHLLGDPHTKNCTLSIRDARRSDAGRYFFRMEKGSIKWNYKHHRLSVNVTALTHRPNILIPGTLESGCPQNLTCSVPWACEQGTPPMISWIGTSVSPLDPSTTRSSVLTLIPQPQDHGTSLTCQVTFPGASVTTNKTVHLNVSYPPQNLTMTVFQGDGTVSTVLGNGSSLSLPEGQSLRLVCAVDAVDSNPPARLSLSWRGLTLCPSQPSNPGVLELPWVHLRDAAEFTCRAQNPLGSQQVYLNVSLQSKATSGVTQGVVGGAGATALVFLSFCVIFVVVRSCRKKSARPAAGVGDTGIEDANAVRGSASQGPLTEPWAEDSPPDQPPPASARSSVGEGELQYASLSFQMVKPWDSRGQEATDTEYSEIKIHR

With `OC(CN1CCN(c2ncccn2)CC1)c1cccc(F)c1` (stereo not drawn) the Percent Effect [1] was -2.83%, the Percent Effect [2] was 13.5% and the Percent Effect [3] was -5.06%. It also gave a Percent Effect [4] of 19.1%, a Percent Effect (Trypanosoma cruzi) of 4.99% and a Percent Effect [5] of 16.6%. The Percent Effect [6] was 2.49%, the Percent Effect (Homo sapiens) was 20.5% and the Percent Effect [7] was 6.45%. It also gave a Percent Effect [8] of 16.1% and a Percent Effect [9] of -5.42%.

`COCCN1CCC2(CCCN(C(=O)c3cnoc3C)C2)C1=O` (stereo not drawn) gave a Percent Effect [1] of 0.295%, a Percent Effect [2] of 8.22% and a Percent Effect [3] of 3.34%. It also gave a Percent Effect [4] of 5.08%, a Percent Effect (Trypanosoma cruzi) of -6.55% and a Percent Effect [5] of -3.19%. For the same compound, the Percent Effect [6] was 12.2%, the Percent Effect (Homo sapiens) was 0.796% and the Percent Effect [7] was 4.17%. For the same compound, the Percent Effect [8] was 3.7% and the Percent Effect [9] was -5.73%.

In the case of `CS(=O)(=O)NC1CCN(C(=O)NCCNc2ccccn2)CC1`, the Percent Effect [1] was -6.26%, the Percent Effect [2] was 10.8% and the Percent Effect [3] was 0.725%. It also gave a Percent Effect [4] of -1.36%, a Percent Effect (Trypanosoma cruzi) of -10.7% and a Percent Effect [5] of 3.14%. For the same compound, the Percent Effect [6] was 4.85%, the Percent Effect (Homo sapiens) was 14.7% and the Percent Effect [7] was -0.99%. For the same compound, the Percent Effect [8] was 1.22% and the Percent Effect [9] was -1.89%.

Compound `CCc1nc(CN2CCOC(Cn3nc(C)nc3C)C2)no1` (stereo not drawn) has a Percent Effect [1] of -1.49%, a Percent Effect [2] of 23.7% and a Percent Effect [3] of 2.58%. The Percent Effect [4] was -7.19%, the Percent Effect (Trypanosoma cruzi) was -2.33% and the Percent Effect [5] was 4.32%. The Percent Effect [6] was 3.64%, the Percent Effect (Homo sapiens) was 5.43% and the Percent Effect [7] was 8.37%. The Percent Effect [8] was 18.5% and the Percent Effect [9] was -6.23%.

`O=C(CCn1cnnc1)N1CCCC(c2ncc[nH]2)C1` (stereo not drawn) was tested, and the Percent Effect [1] was 1.63%, the Percent Effect [2] was 5.48% and the Percent Effect [3] was 11.6%. It also gave a Percent Effect [4] of 0.524%, a Percent Effect (Trypanosoma cruzi) of -6.27% and a Percent Effect [5] of 2.27%. For the same compound, the Percent Effect [6] was 8.52%, the Percent Effect (Homo sapiens) was 6.13% and the Percent Effect [7] was 3.23%. The Percent Effect [8] was 12.5% and the Percent Effect [9] was -7.06%.

In the case of `CC[C@@]1(O)CCN(C(=O)c2ccsc2)C[C@H]1O`, the Percent Effect [1] was -3.94%, the Percent Effect [2] was 4.17% and the Percent Effect [3] was -1.21%. It also gave a Percent Effect [4] of -6.46%, a Percent Effect (Trypanosoma cruzi) of -2.82% and a Percent Effect [5] of 3.09%. It also gave a Percent Effect [6] of 12.3%, a Percent Effect (Homo sapiens) of -3.4% and a Percent Effect [7] of 4.21%. It also gave a Percent Effect [8] of 5.13% and a Percent Effect [9] of 0.37%.

Compound `CNC(=O)CCc1cc(C)nc(C2CCCN2)n1` (stereo not drawn) has a Percent Effect [1] of -2.12%, a Percent Effect [2] of -1.35% and a Percent Effect [3] of 6.23%. It also gave a Percent Effect [4] of 2.54%, a Percent Effect (Trypanosoma cruzi) of -1.78% and a Percent Effect [5] of 3.02%. For the same compound, the Percent Effect [6] was 5.62%, the Percent Effect (Homo sapiens) was 13.2% and the Percent Effect [7] was 3.23%. For the same compound, the Percent Effect [8] was -3.9% and the Percent Effect [9] was 6.64%.

`Cc1ccc(CCNC(=O)N2CCCC(Cc3nccn3C)C2)cn1` (stereo not drawn) was tested, and the Percent Effect [1] was -5.16%, the Percent Effect [2] was 0% and the Percent Effect [3] was -1.4%. The Percent Effect [4] was 2.27%, the Percent Effect (Trypanosoma cruzi) was 4.49% and the Percent Effect [5] was -2.5%. For the same compound, the Percent Effect [6] was 9.89%, the Percent Effect (Homo sapiens) was 16.9% and the Percent Effect [7] was 7.92%. It also gave a Percent Effect [8] of 13.4% and a Percent Effect [9] of -0.907%.
